# Compound activity: PubChem BioAssay, National Center for Advancing Translational Sciences (NCATS)
# HPGD block = blocks human HPGD enzyme activity; P15428; purified HPGD, NADH fluorescence kinetic, PGE2 substrate; Potency, µM, for inactives: at the highest dose activity change, negative = inhibition, actives largely listed as inhibitors; 4.3% of 150,000 active; AID 894; active = well fitted inhibition curve with a large enough effect, not every such curve was filed as active; inconclusive = small, poorly fitted or top-dose-only effect, or another doubt; inactive = no such curve, though single readings can be large or run the other way; also: potency is read from the fitted curve at half-maximal effect
#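 NADH formation kinetics: reaction with 30 uM PGE2 and 1 mM NAD+ (final), 20 nM enzyme, Tris-HCl pH 8 with Tween 20, after 15 min compound preincubation at room temperature. Fluorescence change, last versus first of five reads.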
# PNC inhibitor = perinucleolar compartment assembly inhibition; PC3M PTB-GFP, PNC prevalence imaging, 16 h; stronger effect = lower value; activity change (PNC), negative = inhibition, % at 10 µM; 3.1% of 140,000 active; AID 2417;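 active = readout at or below -70, meaning at least 70% loss of cells showing the perinucleolar compartment, a nuclear body marking cancer cells; inconclusive = readout between -30 and a set limit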;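 also: plate controls were DMSO wells for no effect and camptothecin positive control wells for full effect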
#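 Compounds are pinned in duplicate onto adhered PC3M cells stably expressing GFP-tagged PTB and incubated 16 h at 37 C. Cells are then fixed, nuclei stained with Hoechst, and PNC-positive cells counted.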
# IMPase inh = cell-permeable inhibitors of inositol monophosphatase (IMPase); P97697; CHO-M1 cells, IP1 accumulation, HTRF TR-FRET ratio; inhibition (IP1 accumulation), % at 46.1 µM; 120,000 tested, under 10 active; active = well fitted curve in the direction sought with a large enough effect in the signal ratio, not every such curve was filed as active; inconclusive = small, poorly fitted or top-dose-only effect, or a change in a side signal; inactive = no such curve, though single readings can be large or run the other way; the % refers to the signal ratio;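 also: cells stimulated with carbachol in lithium chloride buffer; plate controls were DMSO basal wells for no effect and reference inhibitor wells for full effect; higher means more IMPase inhibition seen as more IP1 and lower FRET ratio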
#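 Seeded CHO-M1 cells were dosed with compound at up to 46 uM, stimulated with carbachol for 30 min, then lysed in IP-One detection reagents. Higher IP1 lowers the TR-FRET signal.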
# ALDH1A1 block = blocks purified human ALDH1A1 activity. P00352. Purified ALDH1A1, NADH fluorescence, propionaldehyde substrate. 7.3% of 220,000 active. Potency, µM (series often up to 75.3 µM), inactives show at the highest dose activity, negative = inhibition, hits mostly inhibitors; active = well fitted inhibition curve with a large enough effect, not every such curve was filed as active; inconclusive = small, poorly fitted or top-dose-only effect, or another doubt; inactive = no such curve, though single readings can be large or run the other way;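 also: potency is read from the fitted curve at half-maximal effect; plate controls were no enzyme wells and a reference inhibitor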
# IMPase Li inh = IMPase inhibition in cells with lithium potentiation. CHO-M1 cells, IP1 TR-FRET (IP-One), carbachol + lithium. Potency, µM (highest dose often 59.4 µM), without a hit: at the top dose activity, negative = IMPase inhibition, usual class: inhibitors. 0.35% of 210,000 active. AID 1457;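 also: IP1 builds up when IMPase is blocked and the TR-FRET signal falls; potency is read from the fitted curve at half-maximal effect; plate controls were basal vehicle for no effect and high inhibitor control for full effect; nearly all actives have a fitted effect of over 50% in size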
#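 Lithium-sensitised IP1 accumulation assay; M1-expressing CHO cells treated 30 min at 37C with compound. Competitive antibody detection by time-resolved FRET followed a 10 min room-temperature lysis step.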
# 12-hLO inh = blocks human 12-lipoxygenase activity | P18054 | purified 12-hLO, xylenol orange hydroperoxide absorbance | Potency, µM (top dose mostly 57.1 µM), without a hit: at the top dose activity change, negative = inhibition, usual class: inhibitors | 0.12% of 150,000 active | AID 1452; also: potency is read from the fitted curve at half-maximal effect; nearly all actives have a fitted effect of over 55% in size
# Target sequence (P18054 whole entry, looked up): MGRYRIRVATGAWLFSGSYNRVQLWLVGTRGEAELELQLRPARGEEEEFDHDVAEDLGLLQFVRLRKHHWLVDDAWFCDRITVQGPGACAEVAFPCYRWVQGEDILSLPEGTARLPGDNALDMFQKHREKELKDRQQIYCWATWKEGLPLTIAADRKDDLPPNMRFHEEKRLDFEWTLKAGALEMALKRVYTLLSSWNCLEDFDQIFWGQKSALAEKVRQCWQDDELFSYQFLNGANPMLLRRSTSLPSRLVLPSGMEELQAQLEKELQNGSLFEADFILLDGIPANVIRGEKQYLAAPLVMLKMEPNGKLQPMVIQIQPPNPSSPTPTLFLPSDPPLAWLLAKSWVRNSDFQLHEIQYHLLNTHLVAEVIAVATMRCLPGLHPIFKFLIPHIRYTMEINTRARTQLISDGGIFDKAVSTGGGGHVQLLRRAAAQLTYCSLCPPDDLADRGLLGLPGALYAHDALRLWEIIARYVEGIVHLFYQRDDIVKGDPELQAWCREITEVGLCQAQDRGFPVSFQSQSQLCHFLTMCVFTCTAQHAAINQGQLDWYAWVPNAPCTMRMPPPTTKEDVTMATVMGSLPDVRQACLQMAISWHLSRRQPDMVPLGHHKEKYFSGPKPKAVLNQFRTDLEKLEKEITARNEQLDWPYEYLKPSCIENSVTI
#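 Hydroperoxide formation by human 12-lipoxygenase from 40 uM arachidonic acid was followed colorimetrically via ferric-xylenol orange complex, using the 573/405 nm absorbance ratio. Enzyme concentration was 150 nM, with 30 min reaction at room temperature.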
# * hit, by the source's call; ? = inconclusive; . = not tested or not shown; [ ] = dose if it differs, or a comment. Compounds with a hit are over-represented: about 11% of the library has one in this group of screens. Unless noted, calls follow the shape of the dose curve; as a rule, active = well fitted curve in the direction sought with a large enough effect; inconclusive = small, poorly fitted or top-dose-only effect, or another doubt; inactive = no such curve, though single readings can be large; an effect the other way counts as inactive or inconclusive. Unless noted, % is scaled to controls: 0 for no effect and ±100 for the full control effect.
SMILES,HPGD block,PNC inhibitor,IMPase inh,ALDH1A1 block,IMPase Li inh,12-hLO inh
CCN(Cc1ccccc1)C(=O)CCS(=O)(=O)c1cc(Br)cc2c1N(C(=O)C1CC1)CC2,.,.,-1,.,.,.
Cn1c(=O)c2c([nH]c(=O)n2Cc2ccc(Cl)cc2Cl)n(C)c1=O,.,.,12,.,.,.
O=S(=O)(Cc1ccccc1)N1CCCCCC1,0%,7,2,-10%,2%,1%
O=C(NNc1nc2c(F)cc(F)cc2s1)C1COc2ccccc2O1 (configuration not stated),.,.,.,7%,-2%,.
COc1ccccc1CNC(=O)C(=O)NCC(c1ccco1)N1CCOCC1 (configuration not stated),.,.,.,0%,-4%,.
CCSc1nnc(NC(=O)c2ccccn2)s1,-10%,8,1,?,4%[38.3 µM],0%
COc1ccc(-n2c(SCC(N)=O)nnc2-c2ccc(NS(=O)(=O)c3ccc(C)cc3)cc2)cc1,22µM*,-17,-7,?,14%[38.3 µM],-16%
COc1ccc(C(=O)C2CCN(C(=O)c3ccc(C)cc3)CC2)cc1,-6%,7,7,5µM*,-16%[38.3 µM],-2%
CCOc1cccc(/C(O)=C2/C(=O)C(=O)N(CCN3CCOCC3)C2c2cccnc2)c1 (configuration not stated),-7%,?,-2,?,2%[38.3 µM],3%
COc1cccc(N(CC(=O)N2CCC(C)CC2)S(=O)(=O)c2ccc(C)cc2)c1,.,.,13,.,.,.
O=C(CSc1ncn[nH]1)c1ccco1,25µM*,-7,18,?,3%,-5%
COc1ccc(CN(C(=O)c2cnccn2)C(C(=O)NC(C)(C)C)c2cc(OC)c(OC)c(OC)c2)cc1 (configuration not stated),-1%,-95*,.,-1%,-1%,-6%
COC(=O)c1ccc(C(NC(=O)OCc2ccccc2)/C(=C/[C@@H](C)C(=O)NCc2ccncc2)c2cccnc2)cc1 (some centres not stated),-11%,.,.,4%,-9%,0%
CCC(C)(C)n1nnnc1CN1CCC(NC(=O)c2ccc(Br)cc2)CC1,-13%,?,9,5µM*,21%,0%
COc1ccc(CCN2C(=O)CC(NCc3ccc4c(c3)OCO4)C2=O)cc1OC (configuration not stated),-8%,-3,0,25µM*,9%[38.3 µM],-9%
Cc1ccccc1OCC(=O)Nc1cccc(N(C)S(C)(=O)=O)c1,-11%,7,?,6%,-10%[38.3 µM],0%
O=C1CC(N2CCCCCC2)C(=O)N1c1ccc(F)cc1 (configuration not stated),.,.,.,13µM*,1%,.
Clc1cccc(-c2nn3c(Cn4cnc5ccccc54)nnc3s2)c1,25µM*,?,-1,10µM*,17%[38.3 µM],-5%
Clc1ccc(-c2nnc(-c3ccc(Br)cc3)c(N3CCSCC3)n2)cc1,-2%,36,2,-2%,-17%[38.3 µM],-8%
Cn1cc(Br)c(C(=O)NC(=S)N2CCN(c3ccccn3)CC2)n1,-11%,-86*,.,-3%,-2%,-4%
Cc1[nH]c2ccccc2c1/C=N/NC(=O)c1cc(-c2cccs2)[nH]n1,-22%,10,4,-3%,2%,0%
Cc1cc2cc(CCNS(=O)(=O)c3ccc(Br)cc3)c(=O)[nH]c2cc1C,.,.,8,.,.,.
COC/C=C/C1=CC2=CC(=O)C(C)(OC(=O)c3cnc4ccccc4n3)C(=O)C2=CN1C1CCCC1 (configuration not stated),-2%,.,.,-5%[13.5 µM],8%,-3%[11.4 µM]
CCN(CC)C(=O)c1sc(NC(=O)c2cccs2)c(C#N)c1C,.,.,.,2%,8%,.
O=C(NCCCO)c1ccc(CSc2nc3ccccc3[nH]2)cc1,.,.,.,-11%,8%,.
SMILES,HPGD block,PNC inhibitor,IMPase inh,ALDH1A1 block,IMPase Li inh,12-hLO inh
CCOc1ccc(Oc2nc(NCC(C)C)nc(N3CCOCC3)n2)nn1,.,.,1,.,.,.
COc1ccccc1C(=O)Nc1ccccc1N1CCN(S(C)(=O)=O)CC1,?,-91*,3,?,26%[38.3 µM],6%
O=c1c(C/C=C/c2ccccc2)c(O)ccn1CCc1c[nH]c2ccccc12,.,.,.,40µM*,11%,.
CCc1n[nH]c(=S)n1/N=C/c1c(C)nn(-c2ccccc2)c1Cl,.,.,.,2%,-2%,.
Cc1ccc2cc(CN(CC3CCCO3)S(=O)(=O)c3ccccc3)c3nnnn3c2c1 (configuration not stated),-20%,-100*,3,7.1µM*,14%,2%
c1ccc(COC2CCCN(Cc3nc(Cc4ccccc4)no3)C2)cc1 (configuration not stated),.,.,.,14µM*,27%,.
COc1cc(C(=O)N2CCN(C(=O)COc3ccc4ccccc4c3)CC2)cc(OC)c1OC,-9%,-20,-2,?,-1%[38.3 µM],-1%
CCOC(=O)Cn1c(=N)n(CCOc2cccc(C)c2)c2ccccc21,-1%,-97*,2,6%,2%,0%
OC[C@@H]1[C@@H](c2ccc(F)cc2)C(c2cccc(Cl)c2)=NN1c1ccccc1,?,.,.,?,0%,-8%[0.00818 µM]
Cc1cc2c(c(=O)o1)C(C1C=CCCC1)C(C#N)=C(N)O2 (configuration not stated),28µM*,13,-3,7.9µM*,-14%[38.3 µM],-25%
N=C1Sc2ccccc2C2=NCCCN12,2.2µM*,.,13,10µM*,18%,?
Cc1ccc(N=C2NC(=O)C(CC(=O)NCc3ccccc3)S2)cc1C (configuration not stated),-15%,14,.,25µM*,3%,2%
NC1=NC2C(N=C(Br)N2[C@@H]2O[C@H]3COP(=O)(O)O[C@@H]3[C@@H]2O)C(=O)N1 (some centres not stated),.,.,.,9%,16%,.
CC(C)CN1CCC2(CC1)CCN(C(=O)c1cccc(F)c1)CC2,-23%,.,.,2%,32%,-5%
NS(=O)(=O)c1ccc(NC(=O)CN2CCCN(S(=O)(=O)c3ccc(F)cc3)CC2)cc1,.,.,.,?,-4%,.
O=C(NCCOC(=O)c1ccc(C(=O)OCCNC(=O)c2ccccc2)o1)c1ccccc1,7.9µM*,-10,-9,?,-12%[38.3 µM],-9%
COC(=O)c1ccc2nc(-c3ccc(S(C)(=O)=O)cc3)cn2c1,.,.,.,?,11µM*,.
CCOC(=O)N1CCN(C2CC(=O)N(c3ccc(Cl)c(Cl)c3)C2=O)CC1 (configuration not stated),?,-100*,-1,14µM*,4%,5%
COc1ccc(OC)c(C(=O)CSc2nc3cccnc3n2C)c1,-13%,30,7,22µM*,0%[38.3 µM],-5%
Cc1ccc(Cn2c(SCC(C)C)nc3c2c(=O)[nH]c(=O)n3C)cc1,20µM*,?,3,28µM*,-3%[38.3 µM],-1%
CCS(=O)(=O)CCSc1nc(C)cc(C)c1C#N,-2%,-7,7,?,-5%[38.3 µM],-7%
